Measurements as given in PubChem BioAssay AID1508622 (National Center for Advancing Translational Sciences (NCATS), 2021).
Some structures have more than one record in an assay (separate samples or runs), and their calls can disagree. Active and inactive are the calls of the source. The call rests on the fitted dose curve; in most records, active means well fitted activation curve with a large enough effect; inconclusive means small, poorly fitted or top-dose-only effect; inactive means no such curve, though single readings can be large or run the other way.

Experiment: Confirmatory qHTS for Identification of Small Molecule Activators of Huntingtin-Antisense Promoter Activity
Conditions: HEK293 HTT-AS promoter firefly luciferase reporter, 24 h; series mostly up to 57.5 µM; activity change, positive = activation: at the top concentration
Outline: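 HEK293 luciferase reporter cells, 2,500/well, cultured 24 h, then exposed to compounds at up to 57.5 uM final for 24 h at 37C. Firefly luciferase luminescence read; normalized to vehicle (0%) and zero RLU (-100%).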
Potency means the concentration at half of the fitted maximal effect.

Activity change, positive = activation, inactive:
Cc1ccccc1Cn1c(=O)n(Cc2ccco2)c(=O)c2oc3ccccc3c21 -7.53%
CN(C)S(=O)(=O)c1ccc(C(=O)NCCSc2c(-c3ccc(Cl)cc3)[nH]c3ccccc23)cc1 -31.7%
CCN(c1ccccc1)S(=O)(=O)c1c(-c2ccc(C)cc2)csc1C(=O)OC -32.5%
CC1CCCCN1S(=O)(=O)c1ccc2c(c1)oc(=O)n2CC(=O)Nc1ccc(Cl)cc1 (centres undefined) -38.9%
CCOc1ccccc1C(=O)Nc1ccc2nc3c(c(Nc4ccc(OC)c(OC)c4)c2c1)CCCC3 -19.5%
Cc1ccc(Cl)cc1N(C)C(=O)C1CCCN(c2ncnc3onc(-c4ccc(F)cc4)c23)C1 (centres undefined) -42.5%
Cc1ccc(-c2nc(S(=O)(=O)c3ccccc3)c(SCC(=O)NC3CCCCC3)o2)cc1 -23.6%
COc1ccc(C)cc1NS(=O)(=O)c1ccc(-c2cnc(C3CC3)o2)cc1 -91.7%
CCOC(=O)c1cnc2ccc(OCC)cc2c1Nc1ccc(OCc2ccccc2Cl)cc1 -84.3%
Cc1cc(C)cc(OCCn2c(C3CC(=O)N(c4ccccc4Cl)C3)nc3ccccc32)c1 (centres undefined) -37.7%
CCOCCCNC(=O)Nc1cc(C(=O)NCc2ccc(C(C)C)cc2)ccc1N1CCCC1 -55%
CC1CCN(C(=O)CSc2nnc(NC(=O)Nc3ccccc3)s2)CC1 -27%
COc1cc(CN(C(=O)COc2ccc(C)cc2)c2ccccn2)cc(OC)c1OC -40.7%
CCS(=O)(=O)c1ncc(Cl)c(C(=O)N(Cc2ccccc2)c2ccc(OC)cc2)n1 -94.1%
CC=C1NC(=O)[C@H]2CSSCCC=C[C@H](CC(=O)N[C@H](C(C)C)C(=O)N2)OC(=O)[C@H](C(C)C)NC1=O -3.47%
CCc1ccc(NC(=O)c2ccc(F)c(S(=O)(=O)N3CCC4(CC3)OCCO4)c2)cc1 -82.6%
COc1ccc2nc(N3CCN(C(=O)CS(=O)(=O)c4ccc(C)cc4)CC3)sc2c1 -25.5%
CCN(CC)c1ccc(NC(=O)c2sc3nc(-c4ccccc4)cn3c2C)cc1 -7.86%
Cc1ccccc1OCc1ccc(-c2nc(C#N)c(NCc3cccnc3)o2)o1 -30.9%
COc1ccccc1NC(=O)c1ccc(-c2nc(COc3ccc(C)cc3)c(C)o2)cc1 -54.7%
COc1cc(NC(=O)Cn2nc(C(F)(F)F)c3c2CCC3)cc(OC)c1OC -42.7%
CC(C)(C)C(=O)NCCc1nc2ccccc2n1CCCCOc1ccc(Cl)cc1 -34.8%
CCCCN1C(C(=O)c2ccccc2)=C(OC(C)=O)c2ccccc2S1(=O)=O -45.9%

Potency, 19 µM (active) and inactive:
O=C(CCCCCCC(=O)Nc1ccccc1)NO
